Laboratory results as given in PubChem BioAssay AID1030 (National Center for Advancing Translational Sciences (NCATS), 2008).
Screen size: about 220,000 compounds; about 16,000 (7.3%) were called active. Roughly 25% stayed inconclusive and do not appear here. This is one part of a sample in which actives are shown more often than they occur. A number with no mark means an inactive call. Calls come from the whole dose curve; as a rule, active = well fitted inhibition curve with a large enough effect (not every such curve was filed as active); inconclusive = small, poorly fitted or top-dose-only effect, or another doubt; inactive = no such curve, though single readings can be large or run the other way.

molecular target: Aldehyde dehydrogenase 1A1 (Homo sapiens) (UniProt P00352); experiment: qHTS Assay for Inhibitors of Aldehyde Dehydrogenase 1 (ALDH1A1); conditions: Purified ALDH1A1, NADH fluorescence, propionaldehyde substrate; series mostly up to 75.3 µM; activity, negative = inhibition: at the top concentration;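 for activity, negative = inhibition: plate controls were no enzyme wells and a reference inhibitor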
Sequence (P00352 whole entry, looked up): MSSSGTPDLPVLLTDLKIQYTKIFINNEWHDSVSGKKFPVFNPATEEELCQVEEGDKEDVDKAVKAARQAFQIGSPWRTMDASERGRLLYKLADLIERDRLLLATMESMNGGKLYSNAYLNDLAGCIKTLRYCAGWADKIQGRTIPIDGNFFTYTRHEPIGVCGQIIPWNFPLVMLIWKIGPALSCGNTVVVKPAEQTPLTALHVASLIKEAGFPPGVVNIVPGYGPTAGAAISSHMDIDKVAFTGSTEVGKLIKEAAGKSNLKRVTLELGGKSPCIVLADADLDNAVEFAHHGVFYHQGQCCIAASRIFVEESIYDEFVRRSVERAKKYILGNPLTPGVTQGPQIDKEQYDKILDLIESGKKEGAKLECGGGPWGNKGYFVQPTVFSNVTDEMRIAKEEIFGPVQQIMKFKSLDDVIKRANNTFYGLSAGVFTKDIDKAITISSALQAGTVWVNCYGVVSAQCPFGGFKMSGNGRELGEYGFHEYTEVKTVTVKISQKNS
Potency is the fitted concentration of half-maximal effect.

| SMILES | activity, negative = inhibition [%] | Potency |
| --- | --- | --- |
| CCOC(=O)c1cc2c(=O)[nH]c(C(Cl)(Cl)Cl)nc2o1 | 9.51 |  |
| CC(=O)Nc1nc(N(C)C)nc(N(C)C)n1 | 5 |  |
| COc1ccc(-n2c(C)nn(CC3CC3)c2=O)cc1 | -1.71 |  |
| O=C(CSc1ccccc1F)NC1CCS(=O)(=O)C1 (stereo unspecified) | 3.62 |  |
| O=C(Nc1ccccc1N1CCN(c2ccccc2)CC1)c1cccc(F)c1 | -8.56 |  |
| Cc1cc(Cl)c(S(=O)(=O)NCC2CCCO2)cc1OCC(N)=O (stereo unspecified) | -6.11 |  |
| O=C(CCNC(=O)Cn1ccc2ccccc2c1=O)NCCC1=CCCCC1 | -8.45 |  |
| O=c1c(O)c(Br)ccc2c(Br)c(O)c(O)c(O)c12 |  | 8.91 µM (active) |
| Cc1nn(C)c(Oc2ccccc2)c1[N+](=O)[O-] | 3.36 |  |
| Cn1nnnc1SCC(=O)NNC(=O)c1ccc(Br)cc1 | 10.7 |  |
| CCN1CCN(CC(=O)Nc2sc3c(c2C#N)CCC3)CC1 | 2.98 |  |
| ClC1(Cl)CC1CSc1ncn[nH]1 (stereo unspecified) | 2.15 |  |
| Cc1c(N=Nc2ccc(N(C)C)cc2)c(=O)n(-c2ccccc2)n1C | -13.2 |  |
| Cc1ccc(C(=O)NC(=S)NCc2cccnc2)cc1 | -1.98 |  |
| CC(C)[C@@H]1NC(=O)c2cc([N+](=O)[O-])cc(I)c2NCCC[C@@H](C(=O)NC(CC(=O)O)C(N)=O)NC(=O)[C@H](CO)NC1=O (stereo partly specified) | 3.65 |  |
| CCOC(=O)C1CCN(c2ccc(C(=O)O)cc2[N+](=O)[O-])CC1 | 2.01 |  |
| Cc1cc(C)nc(SCC(=O)N(C)C)n1 | 13.8 |  |
| CN1CCN(CCCCOc2ccccc2-c2ccccc2)CC1 |  | 10 µM (active) |
| O=C(Nc1cccnc1)c1ccc(Cl)cc1[N+](=O)[O-] | 3.9 |  |
| Cc1ccc(C(=O)NCC2CCCO2)o1 (stereo unspecified) | 7.91 |  |
| CC1=NNC(=O)C1CCC(=O)N/N=C\c1ccc(Cl)c(Cl)c1 (stereo unspecified) | 7.58 |  |
| Cc1ccc(N2C(=O)CC(Sc3ncn[nH]3)C2=O)cc1 (stereo unspecified) |  | 11.2 µM (active) |
| Nc1ncc(-c2cc3ccccc3oc2=O)s1 |  | 11.2 µM (active) |
| CCCn1c(N)c(C(=O)CSc2nc3ccccc3c(=O)n2-c2ccc(OC)cc2)c(=O)[nH]c1=O | -2.33 |  |
| NC(=O)COC(=O)/C=C/c1ccc2ccccc2n1 | -2.07 |  |
| Cc1cc(C)n2nc(SCC(=O)NC(=O)NCc3ccco3)nc2n1 | -7.79 |  |

| SMILES | activity, negative = inhibition [%] | Potency |
| --- | --- | --- |
| O=C(CCCc1ccccc1)NCc1ccccc1 | -5.53 |  |
| N#C/C(=C\c1ccc(-c2cccc([N+](=O)[O-])c2)o1)C(=O)NCCN1CCOCC1 |  | 25.1 µM (active) |
| CC(Nc1ccccc1)c1cccnc1 (stereo unspecified) | 7.63 |  |
| Nc1ccccc1Sc1ccc(C(F)(F)F)cc1[N+](=O)[O-] | 1.57 |  |
| Cc1[nH]c(=O)c(C(=O)/C=C/c2ccccc2)c2c1CCCC2 | 4.06 |  |
| C[C@@H](Nc1nc(-c2ccccc2)nc2c1oc1ccccc12)C(=O)O |  | 7.08 µM (active) |
| O=C(CSc1nnc(-c2ccc([N+](=O)[O-])cc2)o1)Nc1ccccn1 | 7.02 |  |
| CCOc1ccc(Nc2nc(Cc3nnc(SCC(=O)NC4CCCC4)n3C)cs2)cc1 | -1.4 |  |
| O=C(/C=C/NNC(=O)c1cccc(Br)c1)c1ccccc1 |  | 2.82 µM (active) |
| O=C(CSc1nc(-c2ccco2)cc(C(F)(F)F)n1)N1CCc2ccccc2C1 |  | 11.2 µM (active) |
| COc1cccc(CC(=O)N2CCCC(CCC(=O)N3CCN(c4ccccn4)CC3)C2)c1 (stereo unspecified) | 2.51 |  |
| CCc1ccccc1NC(=O)c1cccs1 |  | 25.1 µM (active) |
| CN1CCN(/N=C/c2ccc(-c3ccc([N+](=O)[O-])cc3)o2)CC1 | -8.28 |  |
| CCn1cc(C(=O)NCC2CCCO2)c(=O)c2cc(S(=O)(=O)N3CCCCC3)ccc21 (stereo unspecified) |  | 15.8 µM (active) |
| CC(C)NC(=O)c1ccc(Cl)cc1Cl | -1.33 |  |
| COc1ccc(C(=O)Nc2ccc3nc(N4CCCCC4)cc(C)c3c2)cc1OC | -13.5 |  |
| Cc1cccc(C(=O)Nc2ccccc2C(=O)NCc2cccnc2)c1 | 3.55 |  |
| CCC(CC)C(=O)Nc1ccc(S(=O)(=O)Nc2nccs2)cc1 | -0.847 |  |
| CCOC(=O)C1=NO[C@@]2(C=C(Br)C(=O)[C@H]3O[C@H]32)C1 | -3.87 |  |
| O=C(CC1SCCNC1=O)Nc1ccc(Cl)cc1 (stereo unspecified) | 9.61 |  |
| Cc1ccn(CC(=O)N2N=C(C(F)F)CC2(O)C(F)F)n1 (stereo unspecified) | 8.82 |  |
| Cc1ccc(-c2cc(C(=O)NN)n[nH]2)o1 | 9.31 |  |
| COCCn1c(CN2CCC(Cc3ccccc3)CC2)nc2c1c(=O)n(C)c(=O)n2C | 7.1 |  |
| FC(F)(F)c1cccc(-c2nc(COc3ccc(Cl)cc3Cl)no2)c1 | 6.34 |  |
| Cc1nn(-c2ccccc2)c2c1C(c1cccc([N+](=O)[O-])c1)N(c1ccccc1)C(=O)N2 (stereo unspecified) | -4.59 |  |
